FBPA Giardia inh: qHTS Assay for Inhibitors of Fructose-1,6-bisphosphate Aldolase from Giardia Lamblia. A8B2U2. purified Giardia FBPA. Potency, µM (doses to about 59.6 µM), without a hit: at the highest dose activity, negative = inhibition, usual class: inhibitors. hit rate 0.71% among 290,000; also: potency is read from the fitted curve at half-maximal effect; % is scaled to controls: 0 for no effect and ±100 for the full control effect; nearly all actives have a fitted effect of over 55% in size
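Giardia FBPA (40 nM reagent) was preincubated 10 min at RT with compound (up to 57.5 uM final), then substrate plus GAPDH/TPI/NAD/arsenate coupling system with diaphorase/resazurin was added; resorufin fluorescence (525/598 nm) was read after 20 min.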
Tb PYK inh: qHTS of Trypanosoma Brucei Inhibitors. TbPYK enzyme, Kinase-Glo Plus ATP luminescence, 45 min. Potency, µM (titrated, usually from 76.8 µM), without a hit: at the top dose activity, negative = inhibition, usual class: inhibitors. hit rate 0.12% among 410,000; also: potency is read from the fitted curve at half-maximal effect; % is scaled to controls: 0 for no effect and ±100 for the full control effect; nearly all actives have a fitted effect of over 50% in size
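Glycolytic pyruvate kinase of T. brucei was incubated with substrate, test compound and 130 uM ADP for 45 minutes at room temperature. Luminescent Kinase-Glo Plus signal was measured after 10 minutes.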
Cycloheximide cs: Cycloheximide Counterscreen for Small Molecule Inhibitors of Shiga Toxin | hit rate 12% among 300,000 | AID 2314, 2010 | max response, % | cell reporter, cycloheximide protein synthesis inhibition counterscreen; in the data active = max response mostly above about 13%, no sharp cut-off; inactive = mostly below about 14%; also: read at 38.3 µM for the half of the compounds with a filed dose; 0% is about no effect
RE007 growth inh: qHTS Assay for Inhibitors of the HIV-1 protein Vpr; hit rate 0.21% among 360,000; Potency, µM (doses to about 92.2 µM), for the others: at the top dose activity change, negative = less growth, actives largely listed as inhibitors; S. pombe RE007 Vpr strain, BacTiter-Glo ATP luminescence, 24 h; AID 651644, 2012; active = well fitted falling curve with a large enough effect; inconclusive = small, poorly fitted or top-dose-only effect; inactive = no such curve, though single readings can be large or run the other way; also: potency is read from the fitted curve at half-maximal effect; % is scaled to controls: 0 for no effect and ±100 for the full control effect; nearly all actives have a fitted effect of over 50% in size
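Fission yeast RE007 carrying one integrated HIV-1 vpr copy, seeded at OD 0.01 in PMG+AL medium with 23 nL pinned compound. Grown 24 h at 30 degrees; viability read by BacTiter-Glo luminescence after 5 min.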
Shiga inhibitor: A qHTS for Small Molecule Inhibitors of Shiga Toxin; Vero cells, Shiga toxin protein synthesis inhibition reporter; inhibition, % at 38.7 µM; hit rate 9.2% among 290,000; in the data active = inhibition mostly above about 28%, no sharp cut-off; inactive = mostly below about 43%; also: 0% is about no effect
LmPK inhibitor: qHTS Assay for Inhibitors of Leishmania Mexicana Pyruvate Kinase (LmPK) | AID 1721, 2009 | hit rate 0.37% among 290,000 | purified LmPK, Kinase-Glo ATP luminescence, 1 h | Potency, µM (highest dose often 57.5 µM), for the others: at the highest dose activity change, negative = inhibition, usual class: inhibitors; also: potency is read from the fitted curve at half-maximal effect; % is scaled to controls: 0 for no effect and ±100 for the full control effect
Target sequence (Q27686 whole entry, looked up): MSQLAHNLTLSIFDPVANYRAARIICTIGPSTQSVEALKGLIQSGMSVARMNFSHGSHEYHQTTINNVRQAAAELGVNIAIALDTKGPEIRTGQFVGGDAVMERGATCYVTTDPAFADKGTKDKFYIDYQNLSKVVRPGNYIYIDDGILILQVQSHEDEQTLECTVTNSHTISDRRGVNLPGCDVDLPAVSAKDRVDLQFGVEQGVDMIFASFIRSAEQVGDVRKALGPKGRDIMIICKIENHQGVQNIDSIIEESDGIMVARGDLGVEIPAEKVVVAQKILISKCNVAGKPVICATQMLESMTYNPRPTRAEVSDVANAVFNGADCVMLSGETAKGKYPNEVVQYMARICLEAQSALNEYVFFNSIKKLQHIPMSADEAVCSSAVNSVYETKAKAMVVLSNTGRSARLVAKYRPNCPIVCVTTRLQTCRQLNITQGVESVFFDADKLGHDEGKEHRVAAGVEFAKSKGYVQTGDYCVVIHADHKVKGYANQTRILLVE
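ATP generated from ADP (0.1 mM) and PEP (0.5 mM) by 0.1 nM LmPK over 1 h at room temperature (pH 7.2 imidazole buffer) was detected by coupled luciferase luminescence. Values were normalized to uninhibited and no-enzyme wells.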
An asterisk follows results filed as active; ? = inconclusive; . = not tested or not shown; [ ] = another dose, or the depositor's remark. This is one part of a sample in which hits are shown more often than they occur. Unless noted, calls follow the shape of the dose curve; as a rule, active = well fitted curve in the direction sought with a large enough effect; inconclusive = small, poorly fitted or top-dose-only effect, or another doubt; inactive = no such curve, though single readings can be large; an effect the other way counts as inactive or inconclusive.

SMILES | FBPA Giardia inh | Tb PYK inh | Cycloheximide cs | RE007 growth inh | Shiga inhibitor | LmPK inhibitor
CC1CCCCC1NC(=O)CCCc1nc2ccccc2c(=O)[nH]1 (centres undefined) | 2.9% | 4.6% | 7.8* | 2.0% | 23.4 | 0.6%
S=C(Nc1ccccc1)Nc1nc2ccccc2n1CCOc1ccc(Br)cc1 | -14.6% | -4.8% | 34.2* | 4.2% | 43.7* | -0.5%
COc1ccc(Cc2nc3ccc(C(=O)N(C)C(C)c4ccon4)cc3o2)cc1 (centres undefined) | . | 8.0% | 40.7* | -18.8% | 49.2* | -6.4%
Cc1ccc(NCCC(=O)c2ccc(Cl)cc2)cc1 | ? | 3.1% | -2.8 | 8.4% | 8.9 | 0.5%
CCCCSc1cc(C)nc(N)n1 | -2.0% | -12.3% | 31.2* | 4.3% | 54.3* | -4.0%
COC(=O)c1ccc(COC(=O)Cc2n[nH]c(=O)c3ccccc23)cc1 | -0.1% | 0.7% | 26.9* | 7.1% | 26.6 | -9.4%
CC(Oc1ccccc1F)C(=O)Nc1ccc2ccccc2c1 (centres undefined) | -7.2% | 1.4% | 45.1* | -8.5% | 79.7* | 1.3%
COc1ccc(C(=O)NC(=S)Nc2ccccc2F)cc1 | -15.9% | -12.6% | 55.8* | 6.8% | 67.4* | 5.7%
OCCC1CN(Cc2nc(-c3ccccc3)cs2)CCN1C1CCCC1 (centres undefined) | 0.9% | 3.1% | -1.1 | -11.5% | -3.2 | 0.3%
Cc1ccc(NC(=O)C2CCCN(c3ncccn3)C2)cc1F (centres undefined) | -16.3% | -1.0% | 23.5* | -2.3% | 54.5 | 5.8%
CCOc1ccc(S(=O)(=O)N2Cc3ccccc3CC2C(=O)Nc2ccc(NC(C)=O)cc2)cc1 (centres undefined) | . | 0.0% | . | . | . | .
CC(C)NC(=O)c1ccc(CSCc2ccccc2Cl)o1 | -3.9% | -13.1% | 26.5* | 9.3% | 20.7 | 0.7%
COc1ccc(N(C(=O)/C=C\C(=O)Nc2ccc(C)cc2)C(C(=O)NCc2ccco2)c2ccc(C)cc2)cc1 (centres undefined) | . | 4.1% | . | . | . | .
O=C(/C=C/c1ccncc1)c1ccc2c(c1)OCCO2 | -0.1% | -5.9% | 19.9* | -23.8% | 27.2 | -15.9%
O=C(CSCc1ccccc1)Nc1ccc2c(c1)OCO2 | -5.4% | 4.6% | 38.8* | -10.4% | 114.6* | 1.0%
CCOC(=O)c1c(C)[nH]c(C(=O)OCc2ccccc2)c1C | . | 9.3% | 87.2* | 3.7% | 59.5* | -5.5%
COc1ccc(-c2cn3cccnc3n2)cc1NC(=O)COc1ccccc1 | . | 4.0% | . | . | . | .
C/C(Cc1ccccc1)=N\NC(=O)c1ccccn1 | 8.4% | 0.2% | 53.4* | 2.6% | 89.0* | 0.6%
O=C(NC(=O)N1CCCCC1)c1ccccc1 | 3.5% | 4.2% | 14.0* | -16.3% | 19.8 | 0.2%
CCOC(=O)N1CCN(C(=O)c2cnn(-c3cccc(F)c3)c2-n2cccc2)CC1 | . | 3.3%[15.4 µM] | . | . | . | .
O=C(CCCSc1ccc(Cl)cc1)Nc1ccccc1O | 3.8% | 7.3% | 26.9* | 35.5µM* | 30.6 | -8.0%
O=C(/C(=C/O)N=Nc1ccc(Cl)cc1)c1ccncc1 | . | 7.6% | 1.7 | 20µM* | -2.5 | -2.2%
N#C/C(=C/c1ccc(OC(=O)c2ccc(Br)s2)cc1)c1nc2ccccc2[nH]1 | . | -2.5% | . | 10.8% | . | .
COc1ccc(-c2nc3ccccc3[nH]2)cc1 | -17.2% | ? | 24.6* | ? | 26.8 | 12.6µM*
O=C(C[n+]1ccc2ccccc2c1)c1ccccc1 | -6.9% | -4.9% | 20.4* | -15.7% | 39.4 | -0.2%
SMILES | FBPA Giardia inh | Tb PYK inh | Cycloheximide cs | RE007 growth inh | Shiga inhibitor | LmPK inhibitor
O=C(COCc1cc(-c2cccs2)on1)NCc1cccc(Cl)c1 | . | 1.7% | . | . | . | .
Cc1ccc(NC(=O)C2CCCN(c3ncccn3)C2)c(C)c1 (centres undefined) | 9.2% | -5.9% | 33.2* | ? | 49.0* | 3.7%
N#CCCN(C(=O)COC(=O)c1ccc(Cl)nc1)c1ccc2c(c1)OCCO2 | . | -1.9% | . | 7.3% | . | .
O=C1NC(=O)/C(=C\c2ccc(OCc3ccccc3)cc2)S1 | -21.3% | -0.3% | 8.7 | 24.0% | 5.1 | -8.3%
O=C(/C=C/c1ccc(Cl)c(Cl)c1)Nc1cccnc1 | . | 1.0% | . | 1.5% | . | .
COc1ccc2c(CC(=O)Nc3nc(C)cs3)coc2c1 | 0.8% | -1.6% | 25.3 | 16.6% | 27.8 | 2.8%
Cc1cc(C)n(C)c(=O)c1C#N | 2.1% | 1.6% | 7.3 | -9.9% | -16.1 | -3.8%
Cc1nc(-c2ccc(NC(=O)c3ccccc3C)cc2)cs1 | -7.7% | -4.1% | 31.1* | -2.8% | 61.2* | ?
O=C(Nc1ccc(F)cc1F)c1csc(-c2ccncc2)n1 | 1.0% | -9.5% | 26.7* | -6.4% | 14.6 | -0.6%
Nc1nc(SCC(=O)c2ccc(Oc3ccccc3)cc2)n[nH]1 | -12.6% | -34.2% | 28.7* | -10.2% | 36.9 | -1.3%
O=C(/C=C/c1ccccc1)c1ccc2c(c1)OCO2 | -3.0% | 2.2% | 37.4* | ? | 59.2* | ?
O=C(Nc1cccc2cccnc12)c1ccc(Br)cc1 | . | . | 31.2* | . | 43.8 | .
Cc1ccc(N2CCN(C(=O)c3c(C)oc4nc(C)nc(N5CCCC5)c34)CC2)c(C)c1 | . | 3.8% | . | . | . | .
COC(=O)c1ccc(N2C(=O)CC(N(C)CCc3ccc(OC)c(OC)c3)C2=O)cc1 (centres undefined) | 1.2% | -16.4% | -2.0 | 7.94µM* | 3.6 | -0.1%
COCCN1C(=O)C(O)=C(C(=O)c2cccs2)C1c1ccccc1 (centres undefined) | 2.9% | 32.0% | 5.7 | 8.0% | 10.7 | -2.1%
O=C(Cn1cnc2c(cnn2-c2ccc(Cl)cc2)c1=O)N1CCN(c2ccccc2)CC1 | 7.9% | 9.2% | 8.1 | -6.7% | 1.0 | 0.9%
CSc1cccc(N2CC(C(=O)N3CCN(S(=O)(=O)c4ccccc4Cl)CC3)CC2=O)c1 (centres undefined) | . | -9.6% | . | 11.6% | . | .
O=C(c1cc(COc2ccc(F)cc2Cl)on1)N1CCCCC1c1cccnc1 (centres undefined) | 7.9% | -5.0% | 25.0* | -3.5% | 37.8* | 2.1%
c1ccc2sc(NC3=NCCN3)nc2c1 | -0.6% | 2.5% | 30.2* | -2.3% | 65.4* | -6.3%
c1coc(-c2nc(-c3ccncc3)no2)c1 | 0.9% | -19.4% | 48.8* | -27.7% | 71.2* | 22.4µM*
CC(=O)Nc1ccc(Nc2ncnc3c2c(-c2ccccc2)cn3-c2ccc(C)c(Cl)c2)cc1 | . | -10.2% | . | . | . | .
